An excerpt weighted towards active compounds, which were near 2.8% of everything screened.
HSP90 inh: inhibitors of HSP90 luciferase refolding in rabbit reticulocyte lysate; luciferase refolding luminescence, 3 h; inhibition, % at 5.6 µM; actives 0.91% (n = 290,000);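 active means inhibition above the screen-wide mean plus 3 SD, computed separately per campaign, cut at about 16% in these data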;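 further: 0% = DMSO wells and 100% = 60 µM geldanamycin wells; inhibitors lower the luminescence because luciferase stays unfolded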
SENP6 inh: SENP6 protease inhibition; Q9GZR1; Recombinant SENP6 catalytic domain, aminoluciferin luminescence; inhibition, % at 10 µM; actives 1.8% (n = 330,000); AID 2599;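 active means inhibition above about 50% at the single tested dose, limit read from the data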;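 further: plate controls were DMSO wells with enzyme for no effect and DMSO wells lacking enzyme for full effect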
SENP8 block-1: inhibitors of human SENP8 protease | actives 1.2% (n = 330,000) | purified SENP8, Z-RLRGG-aminoluciferin cleavage, luminescence | AID 2540 | Q96LD8 | inhibition, % at 10 µM; in the data active means inhibition above about 50%
Target sequence (Q96LD8 whole entry, looked up): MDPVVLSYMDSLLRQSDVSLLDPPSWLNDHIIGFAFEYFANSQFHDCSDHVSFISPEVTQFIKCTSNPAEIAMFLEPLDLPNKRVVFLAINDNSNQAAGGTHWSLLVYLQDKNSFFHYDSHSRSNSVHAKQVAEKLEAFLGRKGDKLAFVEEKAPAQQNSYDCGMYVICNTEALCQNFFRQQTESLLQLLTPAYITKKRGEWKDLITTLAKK
SENP7 block: SENP7 protease inhibition. Q9BQF6. recombinant SENP7, Z-RLRGG-aminoluciferin luminescence, 40 min. inhibition, % at 5 µM. actives 1.5% (n = 330,000). AID 434973;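 active means inhibition above about 50% at the single test dose, limit read from the data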;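 further: plate controls were DMSO with enzyme for no effect and no enzyme buffer wells for full effect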
Target sequence (Q9BQF6 706-1050 limits assumed): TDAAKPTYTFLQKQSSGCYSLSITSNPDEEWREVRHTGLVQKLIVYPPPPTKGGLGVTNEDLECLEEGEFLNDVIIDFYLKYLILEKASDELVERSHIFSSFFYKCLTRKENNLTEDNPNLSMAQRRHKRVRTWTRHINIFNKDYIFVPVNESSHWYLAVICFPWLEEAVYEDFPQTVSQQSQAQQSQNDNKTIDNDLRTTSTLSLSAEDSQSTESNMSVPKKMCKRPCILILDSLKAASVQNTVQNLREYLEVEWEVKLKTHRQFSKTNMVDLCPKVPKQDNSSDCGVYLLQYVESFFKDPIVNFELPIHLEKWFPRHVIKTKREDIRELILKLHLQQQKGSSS
SENP8 block-2: inhibitors of human SENP8 protease; recombinant SENP8, Nedd8 substrate fluorescence; inhibition, % at 20 µM; Q96LD8; actives 0.64% (n = 360,000); in the data active means inhibition mostly above about 40%, no sharp cut-off; inactive means mostly below about 27%
SENP8 conf: human SENP8 inhibition, confirmed | AID 488912 | Recombinant SENP8, Z-RLRGG-aminoluciferin luminescence, 60 min | actives 40% (n = 6,200) | shares compounds with SENP7 block | inhibition, % at 12.5 µM;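 active means mean inhibition across replicates above about 50%, limit read from the data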
SENP6 confirm: confirmation of human SENP6 protease inhibitors. recombinant SENP6, Z-RLRGG-aminoluciferin luminescence. AID 488915. actives 58% (n = 6,200). shares compounds with SENP7 block. inhibition, % at 12.5 µM
SENP7 confirm: human SENP7 inhibition, confirmed; inhibition, % at 12.5 µM; AID 488917; actives 69% (n = 6,200); recombinant SENP7, Z-RLRGG-aminoluciferin luminescence, 40 min; shares compounds with SENP7 block
Casp3 select: selectivity test for SENP inhibitors: human caspase-3 inhibition; shares compounds with SENP7 block; actives 60% (n = 6,200); inhibition, % at 12.5 µM; purified caspase-3, Z-DEVD-aminoluciferin luminescence, 60 min;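 active means mean inhibition above about 50%, limit read from the data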;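 further: plate controls were enzyme with DMSO for no effect and wells without caspase-3 for full effect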
SENP luc ctr: counter-screen for SENP inhibitors: luminescence interference. shares compounds with SENP7 block. actives 39% (n = 6,200). Pre-incubated SENP8/Z-RLRGG-aminoluciferin, luciferase luminescence interference. inhibition, % at 12.5 µM;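 active means mean inhibition above about 50% when retested at one dose, limit read from the data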;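 further: plate controls were DMSO wells with completed reaction for no effect and substrate without enzyme for full effect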
An asterisk follows results filed as active; nt = no result given.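 How the source made its calls, unless noted: active means mean inhibition above about 50% in the one-dose retest (limit read from the data); inactive means the rest.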

SMILES	HSP90 inh	SENP6 inh	SENP8 block-1	SENP7 block	SENP8 block-2	SENP8 conf	SENP6 confirm	SENP7 confirm	Casp3 select	SENP luc ctr
O=C(/C=C/Nc1ccc(Oc2ccccc2)cc1)c1ccco1	-0.1	94.9*	95.2*	97.7*	-241.3	32.1	98.5*	102.2*	95.0*	18.9
CN(CC(=O)Nc1ccccc1Cl)C(=O)COC(=O)c1ccccc1[N+](=O)[O-]	nt	1.1	-5.5	100.6*	2.9	-0.4	4.5	6.9	4.5	-1.8
Brc1ccc(N/N=C(/N=Nc2nn[nH]n2)c2ccccc2)cc1	-22.8	9.6	-1.2	1.5	39.7	nt	nt	nt	nt	nt
CCC(=O)Nc1cccc(NC(=O)c2cc3ccccc3o2)c1	-3.7	67.4*	53.7*	74.0*	21.8	74.3*	66.7*	88.3*	73.9*	70.3*
COc1ccc(C(=O)COC(=O)c2sccc2C)cc1OC	nt	2.0	-0.4	-0.2	8.0	nt	nt	nt	nt	nt
O=c1c2ccccc2sc2ccccc12	nt	nt	nt	nt	-368.3	nt	nt	nt	nt	nt
O=C(CN1CCN(Cc2ccccc2)CC1)Nc1cccc(S(=O)(=O)N2CCCCCC2)c1	-2.4	6.6	3.2	6.0	3.5	nt	nt	nt	nt	nt
O=C(Nc1ccc(F)c(F)c1)c1ccc2c(c1)OCO2	0.2	71.1*	66.9*	-4.7	5.2	73.4*	74.4*	90.8*	76.1*	48.2
COc1ccc(-c2cn(CCC(=O)O)c(C)n2)cc1	nt	85.3*	80.6*	24.6	8.8	-8.3	84.9*	94.0*	26.8	40.4
COc1ccc(NC(=O)C=C(C)C)cc1Cl	0.3	93.8*	92.6*	4.3	12.0	3.5	94.3*	100.5*	96.3*	93.7*
CC(C)CCN1C(=O)c2ccc(C(=O)Nc3ccccc3C(=O)O)cc2C1=O	-0.2	73.8*	65.9*	-0.9	22.0	76.3*	76.8*	85.8*	60.1*	76.7*
O=C(Nc1nc2ccc(F)cc2s1)C1=NN(c2ccccc2)C(=O)CC1	-4.7	55.4*	25.6	11.1	-42.0	-13.3	0.8	20.0	1.0	-5.0
CSc1ccccc1-c1nnc(-c2ccccc2)o1	6.2	84.1*	74.3*	82.8*	-212.3	66.5*	80.6*	95.5*	77.8*	61.6*
O=C(O)C1Cc2ccccc2CN1C(=O)c1ccccc1 (stereo unspecified)	1.2	-1.6	-1.9	4.6	12.5	nt	nt	nt	nt	nt
Cc1ccc(NC(=O)c2nnn(-c3ccc4c(c3)OCCO4)c2N)cc1	-5.6	-12.7	-13.0	-11.3	1.3	nt	nt	nt	nt	nt
Clc1cccc(N/N=C/c2ccc(N3CCOCC3)cc2)c1	-1.2	-34.5	-17.3	-8.4	-163.9	nt	nt	nt	nt	nt
CCCN(CCC)CCCNC(=O)Cn1cnc2sc(C)c(S(=O)(=O)N3CCOCC3)c2c1=O	-0.9	-20.2	3.6	0.8	13.0	nt	nt	nt	nt	nt
Cn1c(=O)c2cc(NCc3ccccc3)nnc2n(C)c1=O	3.4	80.8*	80.3*	4.6	-82.8	-3.0	-1.8	-4.6	-4.0	-7.7
Fc1ccc2nc(N3CCCC3)sc2c1	0.6	30.6	44.4	56.4*	4.3	-7.9	46.5	84.9*	69.1*	14.8
O=C(Oc1ccc(NC2=C(Cl)C(=O)c3ccccc3C2=O)cc1)c1ccc([N+](=O)[O-])cc1	-0.2	nt	nt	nt	36.2	nt	nt	nt	nt	nt
CC(C)(C)n1nnnc1C(c1ccc(F)cc1)N(Cc1ccc(F)cc1)Cc1ccco1 (stereo unspecified)	4.6	-19.5	-3.8	-8.1	12.9	nt	nt	nt	nt	nt
COc1cc(SC)ccc1C(=O)Nc1ccc2ncccc2c1	10.7	93.8*	88.4*	88.4*	-23.4	3.3	77.1*	95.3*	67.7*	38.0
CC(C)Cn1c(SCC(=O)c2ccc(Cl)s2)nnc1-c1ccco1	5.2	-15.9	-5.2	-4.9	-328.2	nt	nt	nt	nt	nt
Cc1ccc(N=Cc2sc(O)c3ccccc23)cc1	4.6	67.6*	85.8*	76.4*	-60.2	90.5*	92.2*	99.5*	74.2*	46.7
Cc1occc1C(=O)Nc1ccc(Br)cc1F	9.8	56.2*	14.5	44.5	18.1	17.5	26.2	73.2*	63.0*	49.1
SMILES	HSP90 inh	SENP6 inh	SENP8 block-1	SENP7 block	SENP8 block-2	SENP8 conf	SENP6 confirm	SENP7 confirm	Casp3 select	SENP luc ctr
COC(=O)c1ccc(-c2nc3cc(N)ccc3o2)cc1	1.0	85.0*	68.9*	72.9*	-176.5	24.2	26.6	74.0*	54.5*	6.3
COc1ccccc1OCCCC(=O)NC(C)c1ccccc1 (stereo unspecified)	1.9	-6.5	6.3	-2.7	5.9	nt	nt	nt	nt	nt
COc1ccc(CNC(=O)[C@H](C)NC(=O)C2CC(=O)N(c3ccc4c(c3)OCO4)C2)cc1 (stereo partly specified)	1.6	15.2	4.7	6.0	13.0	nt	nt	nt	nt	nt
O=C(O)c1ccc(-c2nc(-c3ccc(Cl)cc3Cl)cs2)cc1	3.3	59.7*	-7.2	0.7	-33.9	32.2	36.5	48.6	11.7	21.3
O=C(NC1CCCN(Cc2ccccc2F)C1)c1cccs1 (stereo unspecified)	1.8	-12.8	-7.6	-11.1	1.1	nt	nt	nt	nt	nt
CN(CC(=O)NC1CC1)S(=O)(=O)c1ccc(F)cc1	3.1	-11.0	-4.7	-1.4	11.4	nt	nt	nt	nt	nt
C/C(=N\NC(=O)c1ccc(C(=O)N/N=C(\C)c2ccco2)o1)c1ccco1	-2.4	-9.8	-6.8	-10.8	-14.7	nt	nt	nt	nt	nt
Clc1ccc(-c2cc3ccccc3[nH]2)cc1	0.3	70.8*	31.4	43.9	-277.8	11.2	41.9	78.1*	11.4	26.2
Cc1ccc(Sc2ncccc2COC(=O)Nc2c(C)cccc2C)cc1	-0.2	-0.6	10.5	-6.9	19.5	nt	nt	nt	nt	nt
CC1=NN(c2nc3ccccc3[nH]2)C(=O)/C1=C/N(C)C	7.7	88.2*	92.3*	95.9*	14.9	87.7*	84.1*	98.5*	96.8*	91.3*
COc1ccc(C(=O)Nn2c(C)nc3ccccc3c2=O)cc1	6.5	-5.8	4.4	-4.8	5.3	nt	nt	nt	nt	nt
O=C(Nc1nc2ccccc2[nH]1)c1cc(F)cc(F)c1	6.5	55.4*	27.6	54.2*	-13.9	28.2	32.6	73.0*	66.0*	16.1
Cc1ccc(S(=O)(=O)N(C)c2ccc(OC(=O)c3ccc(=O)[nH]c3)cc2)cc1	-1.0	-20.9	-3.3	-0.4	3.3	nt	nt	nt	nt	nt
Cc1ccc(-c2nnc(COC(=O)c3cccs3)o2)cc1	-2.1	77.6*	71.4*	72.4*	-2.5	79.6*	77.6*	94.1*	77.7*	68.9*
CC(=O)c1cnc2cc(-c3ccc(C)cc3)nn2c1C	-4.0	66.7*	44.7	-0.5	-267.9	50.4*	33.4	72.5*	66.1*	16.8
C[C@]12CC[C@@H]3c4ccc(O)cc4CC[C@H]3[C@@H]1CC[C@@H]2O	2.3	1.2	-0.8	-6.5	5.0	nt	nt	nt	nt	nt

Compound activity as filed in PubChem BioAssay.
